The values below come from PubChem BioAssay (NCI).

This is part of a sample that, as a whole, favours compounds with a hit. Of some 83,000 tested, about 20% had one in any assay.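 48-hour exposure, single concentration, 96-well plates; percent growth endpoint where 0 means no net growth. Active: below 10.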 The source made the active and inactive calls.

This assay deals with HL-60(TB) leukemia. As to the kind of experiment: NCI-60 one-dose screen, 48 h (100 = growth as untreated, 0 = no growth, -100 = all killed). The following applies: 10 µM unless noted.
For the compound `Cc1c(N)ccc(-c2ccc(N)c(C)c2S(=O)(=O)O)c1S(=O)(=O)O`, the growth is 94.7% (inactive). For the compound `COc1ccc(-c2cc(-c3cc(OC)ccc3OC)nc(SCC(=O)c3ccccc3)c2C#N)cc1`, the growth is 98.4% (inactive). As for `COc1ccc(/C(=N/O)c2cc(F)c(F)c(OC)c2F)cc1O`, the growth is -5.23% (active).

For the compound `O=S(=O)(NCCCNc1cc(-c2cn(-c3ccccc3)nc2-c2cccc(O)c2)ccn1)c1ccc(Cl)cc1`, the growth was 1.22% (active). The value for `N#Cc1ccc(NC(=O)Nc2ccc(Oc3ccc(NC(=O)Nc4ccc(C#N)cc4)cc3)cc2)cc1` was -38.5% (active); that for `COCCCNc1nc(NC(=O)c2ccc(F)cc2C)cc(-c2cccnc2)n1` was 106% (inactive). The value for `COc1ccc(/C=C/C(=O)c2cc(O)ccc2O)cc1` was 3.32% (active).

In the case of `C/C(=N/O)c1ccc(F)cc1`, the growth is 102% (inactive).

For `CC(=O)c1cccc(NS(=O)(=O)c2ccc(C)cc2)c1`, the growth is 70.9% (inactive).

Regarding `COc1cc(NS(C)(=O)=O)ccc1Cc1c2ccccc2nc2ccccc12`, the growth is -2.45% (active). Take `O=C1Nc2ccc(Cl)cc2C12Nc1cc(Cl)ccc1S2` (stereo not given): the growth is 42.6% (inactive). Turning to `CCc1n(Cc2ccc3ccccc3c2)cc[n+]1Cc1ccc2ccccc2c1`, the growth is -54% (active). As to `COc1ccc(-c2cn(-c3cccc(C(=O)/C=C/c4cc(OC)c(OC)c(OC)c4)c3)c(=O)[nH]2)cc1OC`, the growth is 66.6% (inactive).

As to `COc1ccc(-c2cc(NC(=O)Nc3ccc(O)cc3)no2)cc1`, the growth is 26.4% (inactive).

In the case of `COc1cccc(/C=C/C(=O)c2cc3c(N)c(C(=O)Nc4ccccc4)sc3nc2C)c1`, the growth was 16.9% (inactive).
